The full ranking holds about 11,000 sequences; the median of “log2 fold change” is about 0.00022, and the highest 2% start at about 0.34. Some of the results follow.
The sequences below were run against GST-SBP-SLBP (stem-loop binding protein) (Homo sapiens, UniProt Q14493 1-270) (assay: targeted RNA Bind-n-Seq; RBNS binding buffer: 25 mM Tris pH 7.5, 150 mM KCl, 3 mM MgCl2, 0.1% Tween, 0.5 mg/mL BSA, 1 mM DTT; 27 nM protein, 750 pM RNA pool; temperature not stated; high values mean tight binding). Conditions: protein: recombinant; tags: N-terminal GST and SBP (pGEX6P1-SBP); structured_RNA.
Outline: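 A designed RNA oligo pool, transcribed with T7, was present at 750 pM and incubated in RBNS binding buffer with 27 nM of GST-SBP-tagged protein that had been expressed in Rosetta(DE3) pLysS E. coli and purified with glutathione. After reverse transcription with a 10-nucleotide barcoded primer and PCR, the bound RNA was sequenced as 200-cycle paired-end reads on a MiSeq. Each sequence's binding signal is the DEseq binary-logarithm fold change in read counts, computed after joining reads with FLASH, aligning with HISAT2 and collapsing by barcode.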

Row | Sequence | binding signal [log2 fold change]
1 | GGUCACGUCUCAAUCAACUCUACUCCCAGGGAAAACCCUGGUAAUUUCAACAGCUCGCAGUCAAG | 0.454 ± 0.318
2 | GGUCACGUCUCAAUCAACUCUAUUCCCAGGGAAAACCCUGGCAUUUUCAACAGCUCGCAGUCAAG | 0.49 ± 0.262
3 | GGUCACGUCUCAAUCAACUCAACUUCCAGGGAAAACCCUGGCAUUUUCAACAGCUCGCAGUCAAG | 0.305 ± 0.262
4 | GGUCACGUCUCAAUCAACUCUUUUUCCAGGGAAACCCCUGGUAUACUCAACAGCUCGCAGUCAAG | 0.445 ± 0.233
5 | GGUCACGUCUCAAUCAACUCUAUUCCCAGGGAAACCCCUGGCAUACUCAACAGCUCGCAGUCAAG | 0.311 ± 0.273
6 | GGUCACGUCUCAAUCAACUCAAUCCCCAGGGAAAACCCUGGCAUACUCAACAGCUCGCAGUCAAG | 0.351 ± 0.232
7 | GGUCACGUCUCAAUCAACUCAUCUCCCAGGGAAAACCCUGGCAUUCUCAACAGCUCGCAGUCAAG | 0.367 ± 0.304
8 | GGUCACGUCUCAAUCAACUCAGUUUCCAGGGAAAACCCUGGCUUUCUCAACAGCUCGCAGUCAAG | 0.31 ± 0.297
9 | GGUCACGUCUCAAUCAACUCUUUUUCCAGGGAAAACCCUGGCAUGUUCAACAGCUCGCAGUCAAG | 0.34 ± 0.244
10 | GGUCACGUCUCAAUCAACUCUUUUUCCAGGGAAAACCCUGGCGUAUUCAACAGCUCGCAGUCAAG | 0.352 ± 0.225
11 | GGUCACGUCUCAAUCAACUCUUCUCCCAGGGAAACCCCUGGCAUUCUCAACAGCUCGCAGUCAAG | 0.304 ± 0.257
12 | GGUCACGUCUCAAUCAACUCCUUAGAGGGGGGGAAAACCCCUUUACCCUCGUUAUCAACAGCUCGCAGUCAAG | 0.302 ± 0.406
13 | GGUCACGUCUCAAUCAACUCCUUAGAGGGGGGGAAAACCCCUUUACCCUCAAAAUCAACAGCUCGCAGUCAAG | 0.546 ± 0.43
14 | GGUCACGUCUCAAUCAACUCCUUAGAGGGGGGGAAAACCCCUUUACCCUCAACCUCAACAGCUCGCAGUCAAG | 0.395 ± 0.407
15 | GGUCACGUCUCAAUCAACUCCUUAGAGGGGGGGAAAACCCCUUUACCCUCAACUUCAACAGCUCGCAGUCAAG | 0.489 ± 0.43
16 | GGUCACGUCUCAAUCAACUCAAUGGAGGGGGGGAAAACCCCUUUACCCUCAAAAUCAACAGCUCGCAGUCAAG | 0.547 ± 0.434
17 | GGUCACGUCUCAAUCAACUCCCCAGAGGGGGGGAAAACCCCUUUACCCUCAUCCUCAACAGCUCGCAGUCAAG | 0.566 ± 0.415
18 | GGUCACGUCUCAAUCAACUCAUAGGAGGGGGGGAAAACCCCUUUACCCUCAUCAUCAACAGCUCGCAGUCAAG | 0.315 ± 0.446

Row | Sequence | binding signal [log2 fold change]
19 | GGUCACGUCUCAAUCAACUCAUAGGAGGGGGGGAAAACCCCUUUACCCUCAACUUCAACAGCUCGCAGUCAAG | 0.451 ± 0.453
20 | GGUCACGUCUCAAUCAACUCUUCAGAGGGGGGGAAAACCCCUUUACCCUCACAAUCAACAGCUCGCAGUCAAG | 0.311 ± 0.418
21 | GGUCACGUCUCAAUCAACUCAUCAGAGGGGGGGAAAACCCCUUUACCCUCAACUUCAACAGCUCGCAGUCAAG | 0.39 ± 0.431
22 | GGUCACGUCUCAAUCAACUCAUCAGAGGGGGGGAAAACCCCUUUACCCUCAUCCUCAACAGCUCGCAGUCAAG | 0.388 ± 0.447
23 | GGUCACGUCUCAAUCAACUCCUUAGAGGGGGGGAAAACCCCUUUGCCCUCGUUUUCAACAGCUCGCAGUCAAG | 0.342 ± 0.445
24 | GGUCACGUCUCAAUCAACUCCUUAGAGGGGGGGAAAACCCCUUUGCCCUCACCGUCAACAGCUCGCAGUCAAG | 0.412 ± 0.444
25 | GGUCACGUCUCAAUCAACUCCUUAGAGGGGGGGAAAACCCCUUUGCCCUCCGUAUCAACAGCUCGCAGUCAAG | 0.307 ± 0.406
26 | GGUCACGUCUCAAUCAACUCCUUAGAGGGGGGGAAAACCCCUUUGCCCUCAACAUCAACAGCUCGCAGUCAAG | 0.411 ± 0.394
27 | GGUCACGUCUCAAUCAACUCUACGGCAGGAGUUUACUCCUGGAAUCUCAACAGCUCGCAGUCAAG | 0.318 ± 0.232
28 | GGUCACGUCUCAAUCAACUCAAAAGAGGGGGGGAAAACCCCUUUACCCUCACCAUCAACAGCUCGCAGUCAAG | 0.563 ± 0.413
29 | GGUCACGUCUCAAUCAACUCAACAGAGGGGGGGAAAACCCCUUUACCCUCACCAUCAACAGCUCGCAGUCAAG | 0.341 ± 0.391
30 | GGUCACGUCUCAAUCAACUCCACAGAGGGGGGGAAAACCCCUUUACCCUCCAUCUCAACAGCUCGCAGUCAAG | 0.416 ± 0.406
31 | GGUCACGUCUCAAUCAACUCUCUAGAGGGGGGGAAAACCCCUUUACCCUCACCAUCAACAGCUCGCAGUCAAG | 0.354 ± 0.424
32 | GGUCACGUCUCAAUCAACUCAAUAGAGGGGGGGAAAACCCCUUUACCCUCACCAUCAACAGCUCGCAGUCAAG | 0.306 ± 0.41
33 | GGUCACGUCUCAAUCAACUCCAAGGAGGGGGGGAAAACCCCUUUACCCUCAAUCUCAACAGCUCGCAGUCAAG | 0.482 ± 0.442
34 | GGUCACGUCUCAAUCAACUCCCUAGAGGGGGGGAAAACCCCUUUACCCUCACAAUCAACAGCUCGCAGUCAAG | 0.389 ± 0.428
35 | GGUCACGUCUCAAUCAACUCCCUAGAGGGGGGGAAAACCCCUUUACCCUCAAUGUCAACAGCUCGCAGUCAAG | 0.558 ± 0.455

— publication PMC5892938, “SARNAclust: Semi-automatic detection of RNA protein binding motifs from immunoprecipitation data”
